IL-1B inflam inh – qHTS for Inhibitors of Inflammasome Signaling: IL-1-beta AlphaLISA Primary Screen; THP-1 LPS/ATP IL-1B secretion, AlphaLISA, 16 h; hits give low values; hit rate 4.7% among 360,000; AID 743279, 2014; activity change, % at 57.5 µM; in the data active = activity change below about -50%; inconclusive = mostly about -30% to -49%
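Secreted IL-1B measured by AlphaLISA bead assay after 16 h compound exposure of THP-1 cells; compounds (final up to 57.5 uM) added 1 h before LPS (250 ng/mL) and ATP (1.25 mM) stimulation; lower signal means less secretion.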
TDP1 cell noCPT – qHTS for Inhibitors of human tyrosyl-DNA phosphodiesterase 1 (TDP1): qHTS in cells in absence of CPT | DT40 Tdp1-/- hTDP1 cells, no CPT, ATP luminescence, 48 h | Potency, µM (highest dose often 46.2 µM), inactives show at the top dose activity change, negative = growth inhibition, hits mostly inhibitors | hit rate 15% among 420,000; also: potency is read from the fitted curve at half-maximal effect; nearly all actives have a fitted effect of over 55% in size
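Camptothecin absent (DMSO only). Human TDP1-complemented DT40 knockout cells, 400 cells/well, 37 °C for minimum 48 hr; ATP measured via CellTiter-Glo, 30 min dark incubation, luminescence.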
uPA surface inh – qHTS for Inhibitors of Cell Surface uPA Generation | cell surface uPA generation assay, qHTS | Potency, µM (doses to about 38.3 µM), inactives show top-dose activity change, negative = inhibition, usual class: inhibitors | hit rate 0.31% among 330,000 | AID 540303, 2011; active = well fitted inhibition curve with a large enough effect; inconclusive = small, poorly fitted or top-dose-only effect; inactive = no such curve, though single readings can be large or run the other way; tested in mouse RAW 264.7 cells; also: potency is read from the fitted curve at half-maximal effect; nearly all actives have a fitted effect of over 55% in size
HT1080 IDH1KD tx – qHTS for induction of synthetic lethality in tumor cells producing 2HG: qHTS for the HT-1080-IDH1KD cell line. AID 686971, 2013. Potency, µM (highest dose often 46.1 µM), for inactives: top-dose activity, negative = toxicity, hits mostly cytotoxic. hit rate 2% among 360,000. HT-1080 IDH1 knockdown viability, ATP luminescence, 48 h;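 also: potency is read from the fitted curve at half-maximal effect; 0% = DMSO wells and -100% = cell-free medium wells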
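% activity derives from luminescence (CellTiter-Glo), normalised to DMSO and no-cell wells. HT-1080-IDH1KD cells, 750/well, had 48 h compound exposure at 37 °C.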
HT1080-NT tox – qHTS for induction of synthetic lethality in tumor cells producing 2HG: qHTS for the HT-1080-NT fibrosarcoma cell line; HT-1080-NT fibrosarcoma viability, CellTiter-Glo ATP luminescence, 48 h; Potency, µM (highest dose often 46.1 µM), without a hit: at the highest dose activity, negative = less viability, most hits filed as cytotoxic; hit rate 1.6% among 360,000; AID 686970, 2013;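 also: NT is the 2HG producing partner of a matched IDH1 knockdown line; potency is read from the fitted curve at half-maximal effect; 0% = DMSO-treated cells and -100% = media-only wells without cells; nearly all actives have a fitted effect of over 55% in size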
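Luminescent CellTiter-Glo readout after 48 hours of compound exposure at 37 degrees C defined viability of HT-1080-NT cells. Activity was normalized to DMSO wells and cell-free media wells; concentration-response curves were fitted and assigned curve classes.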
DT40 TDP1 CPT – qHTS for Inhibitors of human tyrosyl-DNA phosphodiesterase 1 (TDP1): qHTS in cells in presence of CPT; hit rate 12% among 420,000; chicken DT40 Tdp1-/-;hTDP1 cells + 20 nM CPT, ATP luminescence, 48 h; Potency, µM (series often up to 46.2 µM), for the others: top-dose activity change, negative = growth inhibition, hits mostly inhibitors; also: potency is read from the fitted curve at half-maximal effect; nearly all actives have a fitted effect of over 55% in size
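Chicken DT40 Tdp1-/- cells stably complemented with human TDP1 were seeded at 400 cells/well in medium containing 20 nM camptothecin, exposed to pin-transferred compounds, and grown at 37 °C for at least 48 hr. Viability was read as ATP luminescence.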
* hit, by the source's call; ? = inconclusive; . = no result shown. Shown are actives, neighbours in structure and some others; about 19% of the full set was active somewhere. Unless noted, calls follow the shape of the dose curve; as a rule, active = well fitted curve in the direction sought with a large enough effect; inconclusive = small, poorly fitted or top-dose-only effect, or another doubt; inactive = no such curve, though single readings can be large; an effect the other way counts as inactive or inconclusive. Unless noted, % is scaled to controls: 0 for no effect and ±100 for the full control effect.

SMILES	IL-1B inflam inh	TDP1 cell noCPT	uPA surface inh	HT1080 IDH1KD tx	HT1080-NT tox	DT40 TDP1 CPT
O=C(COc1ccc(Cl)cc1)NCCc1csc(-c2ccc(C(F)(F)F)cc2)n1	.	23µM*	.	.	.	?
CCN1c2ccccc2-c2nc(SCC(=O)NCc3ccccc3)ncc2S1(=O)=O	.	23µM*	.	.	.	18µM*
CCOc1ccc(NC(=O)c2cc(OC)nc3ccccc23)cc1	50	0.58µM*	-2%	0.46µM*	0.46µM*	0.52µM*
CCC1CO/C(=C(\C(Cl)=C(Cl)Cl)[N+](=O)[O-])N1 (centres undefined)	-61*	-2%	1%	0%	-2%	3%
CC(C)CCNC(=O)CCCCn1c(=O)[nH]c2ccsc2c1=O	11	-5%	0%	1%	0%	-20%
COc1ccccc1-c1ccc2c(c1)C(C)(Cc1ccc(F)c(Cl)c1)C(=O)N2 (centres undefined)	-23	?	.	?	?	?
CC(C)CC(NC(=O)C(COCc1ccccc1)NC(=O)OC(C)(C)C)C(=O)NN (centres undefined)	-6	0%	13%	6%	8%	-15%
NC(=O)[C@H]1CC2(CC(c3cccc(NC(=O)CC(c4ccccc4)c4ccccc4)c3)=NO2)CN1C(=O)C(c1ccccc1)c1ccccc1 (some centres undefined)	-15	?	-1%	3%	6%	18µM*
CCC(CC)C(C(=O)NCc1ccccc1)N1CCN(CCN2CCOCC2)CC1 (centres undefined)	-13	2%	.	-7%	-13%	-10%
O=C(O)c1ccc(C(S(=O)(=O)c2ccccc2)S(=O)(=O)c2ccccc2)cc1	-7	-8%	.	7%	14%	11%
CCC(=O)N1CCN(c2ccc(NC(=O)COc3ccccc3Cl)cc2)CC1	-55*	26µM*	.	-20%	?	16µM*
Cc1cc(N2C(=O)C(O)=C(C(=O)c3cc4ccccc4o3)C2c2ccc(OC(C)C)cc2)no1 (centres undefined)	-8	16µM*	-5%	-4%	-8%	?
CCc1ccc(NC(=O)C(=O)NCCOc2ccccc2Cl)cc1	15	23µM*	-1%	-27%	?	16µM*
COc1cc(NC(=O)c2ccco2)c(C(=O)OCC(=O)c2c[nH]c3ccccc23)cc1OC	26	8.2µM*	-14%	-20%	-28%	15µM*
Clc1nc(CN2CCCCC2)nc2sc3c(c12)CCC3	.	18µM*	.	-10%	-22%	?
COc1ccc(CCNC(=O)COC(=O)C2CC2)cc1OC	10	-8%	4%	-12%	0%	-1%
CCOC(=O)c1c(NC(=S)N2CCOCC2)sc2c1CCN(C(=O)OCC)C2	.	?	-5%	12µM*	9.2µM*	?
N#CC(=C(O)CN1CCN(c2ccccc2F)CC1)c1nc(-c2ccc(Cl)cc2)cs1	-8	-28%	-2%	-9%	-1%	-7%
O=C(O)C1CCC(CNS(=O)(=O)c2ccccc2)CC1 (centres undefined)	-7	-8%	3%	-1%	-3%	-5%
Cc1ccc(S(=O)(=O)N2CCC(C(=O)N3CCCC(C(F)(F)F)C3)CC2)cc1C (centres undefined)	-10	-26%	1%	0%	0%	?

Assay outcomes as filed in PubChem.
